According to the supplement of paper PMC3334620:
The full ranking holds about 33,000 sequences; the median of “E-score (-0.5 to 0.5)” is about -0.056, and the highest 2% start at about 0.38. Only a selection was taken, and the highest values are over-represented in it overall.

target: Stb4 (UniProt P50104); test: PBM E-score (8-mer binding enrichment) (E-score (-0.5 to 0.5)); higher = stronger / more preferred TF binding; conditions: protein concentration: 200 nM; construct: GST-DNA-binding domain
UniProt P50104, sequence (P50104 whole entry, the tested form may be a part): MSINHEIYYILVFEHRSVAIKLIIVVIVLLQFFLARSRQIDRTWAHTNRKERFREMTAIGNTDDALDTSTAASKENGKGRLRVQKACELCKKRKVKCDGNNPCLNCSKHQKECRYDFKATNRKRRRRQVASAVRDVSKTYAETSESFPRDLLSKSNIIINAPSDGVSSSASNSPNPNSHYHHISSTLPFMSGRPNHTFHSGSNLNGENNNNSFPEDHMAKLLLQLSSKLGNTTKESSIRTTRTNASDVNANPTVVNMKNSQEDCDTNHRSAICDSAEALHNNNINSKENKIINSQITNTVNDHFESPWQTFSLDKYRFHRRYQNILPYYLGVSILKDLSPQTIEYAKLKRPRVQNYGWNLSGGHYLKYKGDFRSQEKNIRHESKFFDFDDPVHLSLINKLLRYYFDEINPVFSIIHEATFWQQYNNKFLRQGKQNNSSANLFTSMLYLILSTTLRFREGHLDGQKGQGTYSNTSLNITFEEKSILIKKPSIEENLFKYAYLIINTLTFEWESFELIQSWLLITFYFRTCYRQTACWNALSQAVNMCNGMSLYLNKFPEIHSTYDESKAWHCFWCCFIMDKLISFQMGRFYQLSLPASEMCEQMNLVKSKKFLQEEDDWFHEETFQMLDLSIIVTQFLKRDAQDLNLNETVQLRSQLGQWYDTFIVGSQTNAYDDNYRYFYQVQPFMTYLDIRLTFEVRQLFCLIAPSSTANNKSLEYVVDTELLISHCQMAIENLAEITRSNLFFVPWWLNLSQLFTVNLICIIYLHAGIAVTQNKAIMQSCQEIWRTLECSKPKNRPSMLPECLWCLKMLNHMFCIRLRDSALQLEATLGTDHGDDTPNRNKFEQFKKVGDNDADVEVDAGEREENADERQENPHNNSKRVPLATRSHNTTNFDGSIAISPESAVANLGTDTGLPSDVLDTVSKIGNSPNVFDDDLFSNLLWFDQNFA
In short: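 E-scores (a modified Wilcoxon-Mann-Whitney statistic) were assigned by the Universal PBM Analysis Suite to every ungapped eight-base word pooled with its reverse complement. The input came from universal all-10-mer Agilent arrays made double-stranded by primer extension and probed with GST-tagged yeast transcription factors at about 100-200 nM. Fluorescent anti-GST detected bound protein, and masliner normalised the scans.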

Sequence	PBM E-score
GCAGCCGA	0.396
CCCTACAA	-0.218
AAGCTCGG	0.439
GGTCGGCA	0.353
GTGCCGAA	0.441
ATCGCATG	-0.117
AAATTGTG	-0.295
TGCGAGCA	-0.165
ACTGAATG	0.0782
CGGACCGA	0.419
CACCATGG	-0.29
GGGAATAA	0.233
ACATTTCC	0.141
ATCCCGAT	0.342
GATCCAAA	-0.0151
CTGCGAAC	-0.298
ACAAGAAC	0.101
CATTTCCC	0.18
AAATGCGT	-0.129
GCTAGACC	-0.0645
CTCGCCGC	0.0149
GCGGATAA	0.403
AAAGCTCA	-0.202
GGCATGCC	0.156

Sequence	PBM E-score
CCGACGGA	0.404
ATTCTTTC	-0.0171
CGCCCGAA	0.293
GATTGACC	0.0279
ATCTTCGC	0.016
ACCGAGAA	0.311
CTTCCGAA	0.479
GGCTCGGA	0.466
CATTTCCA	-0.196
CTCGCGAG	-0.0385
AAACCCGT	-0.00663
GTCCGACA	0.213
CATCCGGA	0.406
CAGATCTG	-0.205
AAACCCGC	0.246
GCGTCCGA	0.282
CATAGTGG	-0.102
GGCGTTCA	-0.0303
TATTTCGA	0.00011
CCCGAGCC	0.438
CACGGCCC	0.0623
CCTCCCCA	-0.0256
CCCGGGTC	0.32
GAAGAGGC	-0.016

Sequence	PBM E-score
TCCCGAGA	0.453
CCTGAACC	-0.232
TCCGGAGA	0.335
AGGATAGA	-0.107
CAAGTTTA	-0.136
CCTTCGGC	0.335
CTACCCGC	0.273
AAAACTTT	0.0161
ATGCTCGA	-0.139
ATCAAATG	0.129
CCCGAAGA	0.403
GTCGGTAA	0.333
GCACTTAC	0.0807
CCGGGACA	0.326
CCTATTCA	-0.0251
AACTTCGG	0.408
CGGAAGAA	0.406
ACTTTCGA	-0.0194
GACCTGGA	-0.196
ACTCGGTG	0.124
AGCCGACT	0.261
TACCGAAA	0.385
CTGAGCTC	-0.172
GCGAGCCC	-0.0138

Sequence	PBM E-score
ACCGAATC	0.357
CTCTCGAA	-0.356
ATCTCCGA	0.396
ACGAACAG	-0.15
CACCCGGA	0.358
CTCCGACC	0.315
AGATGAGA	-0.103
CAGAAAGC	-0.131
GCATAGCC	-0.0533
ACTTCCGG	0.411
GAACCGAA	0.397
AGTCGGAC	0.176
GATTTTAC	0.0329
CCATCCGC	0.28
ATAGCGTC	-0.209
ACGGATCA	0.325
CACTCGAA	-0.267
ATTCACAA	-0.0973
CACCGGAG	0.125
ATAAGTAG	-0.157
GGATCCTA	0.122
CGGGAAGA	0.401
